Laboratory results from a collection of fitness landscapes (doi:10.1038/s41467-024-54723-y).
Over roughly 18,000 sequences, “TetR repression strength (sort-seq, GFP reporter)” has its median near 0.23; the highest 2% begin near 0.68. Shown is part of a subset that was picked to be rich in the highest values.

molecular target: TetR (class B, Tn10) (UniProt P04483); experiment: TetR repression strength (sort-seq, GFP reporter) (relative to tetO2 = 1); higher = stronger repression; conditions: E. coli
How it was run: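 Three independent transformations of E. coli SIG10-MAX were made with a low-copy plasmid library randomizing eight operator positions between a constitutive promoter and sfGFP, with constitutive TetR. Following 5 h at 37 °C in LB plus 50 µg/mL chloramphenicol, 10^6 cells went through FACS into 13 fluorescence bins, and each bin was sequenced by Illumina. Repression strength was defined as the top bin index plus one minus the read-weighted mean bin, divided by the unaltered operator's value. Averages included only members reaching ≥30 reads in all replicates with a CV ≤0.5.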

TetR (class B, Tn10), sequence (P04483 whole entry): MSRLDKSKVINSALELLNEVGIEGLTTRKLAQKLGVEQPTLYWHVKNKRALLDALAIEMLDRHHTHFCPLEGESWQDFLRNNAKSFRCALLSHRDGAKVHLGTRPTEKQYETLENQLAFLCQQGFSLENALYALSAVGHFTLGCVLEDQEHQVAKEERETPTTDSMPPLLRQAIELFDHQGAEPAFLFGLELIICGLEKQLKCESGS

Sequence | TetR repression strength
TCCCTATGAGTGGTGGAGA | 0.119
TCCCGGGTAGTTACTGAGA | 0.123
TCCCTTCTAGTCCTCGAGA | 0.421
TCCCTATAAGTCGTCGAGA | 0.307
TCCCCAGGAGTGGCTGAGA | 0.0764
TCCCCAGTAGTTGGTGAGA | 0.114
TCCCCGTCAGTGCGAGAGA | 0.69
TCCCACCGAGTGATCGAGA | 0.405
TCCCCAGAAGTCGTTGAGA | 0.061
TCCCTTTCAGTAATAGAGA | 0.745
TCCCGCTGAGTCCGGGAGA | 0.401
TCCCGGGGAGTCTGGGAGA | 0.179
TCCCGCCAAGTCCCTGAGA | 0.389
TCCCGCGTAGTGGTGGAGA | 0.256
TCCCAATCAGTCCGCGAGA | 0.295
TCCCTTCAAGTGCCCGAGA | 0.415
TCCCACGGAGTGTGGGAGA | 0.15
TCCCTTATAGTGGGGGAGA | 0.161
TCCCCACTAGTACGTGAGA | 0.363
TCCCGTTTAGTGTTAGAGA | 0.222
TCCCAGAAAGTCGGGGAGA | 0.0115
TCCCTAGTAGTGATCGAGA | 0.37
TCCCCTCAAGTTAGCGAGA | 0.742
TCCCGGCTAGTCGTTGAGA | 0.89

Sequence | TetR repression strength
TCCCCGGAAGTTACGGAGA | 0.343
TCCCCGAAAGTACAGGAGA | 0.259
TCCCTATCAGTGACTGAGA | 0.722
TCCCAATAAGTGTGCGAGA | 0.242
TCCCGAGCAGTGATTGAGA | 0.701
TCCCCGTGAGTTGGAGAGA | 0.319
TCCCCTCTAGTAGGTGAGA | 0.12
TCCCAAGTAGTCAATGAGA | 0.663
TCCCCAGGAGTGGTAGAGA | 0.189
TCCCCACAAGTGAGGGAGA | 0.956
TCCCGAGCAGTGATAGAGA | 0.75
TCCCGGGTAGTTCGAGAGA | 0.289
TCCCTATCAGTCGCGGAGA | 0.456
TCCCTTCAAGTGCGGGAGA | 0.0975
TCCCAGCTAGTGACGGAGA | 0.226
TCCCTTTGAGTCTTTGAGA | 0.181
TCCCGTGTAGTAGGAGAGA | 0.17
TCCCTAGGAGTTAGGGAGA | 0.979
TCCCTGGGAGTTAGAGAGA | 0.832
TCCCTCGAAGTAGAAGAGA | 0.297
TCCCCTACAGTTCATGAGA | 0.189
TCCCACCGAGTTTTTGAGA | 0.46
TCCCCGGGAGTTATGGAGA | 0.274
TCCCGCACAGTTATAGAGA | 0.275

Sequence | TetR repression strength
TCCCATCCAGTGCTTGAGA | 0.267
TCCCGACCAGTGACAGAGA | 0.644
TCCCGACGAGTAGTGGAGA | 0.171
TCCCACTCAGTGAGAGAGA | 0.514
TCCCAATCAGTGAGTGAGA | 0.701
TCCCGCTCAGTGCCTGAGA | 0.348
TCCCGGTAAGTGAAGGAGA | 0.14
TCCCACACAGTATGTGAGA | 0.13
TCCCTGAGAGTCGATGAGA | 0.237
TCCCGAGCAGTGAGTGAGA | 0.507
TCCCGATAAGTCGTCGAGA | 0.0276
TCCCTCGGAGTCTGCGAGA | 0.522
TCCCCAAGAGTTATAGAGA | 0.281
TCCCCAGGAGTGATGGAGA | 0.176
TCCCTACAAGTGTTTGAGA | 0.295
TCCCGGCTAGTGTGGGAGA | 0.221
TCCCCGTCAGTGCGCGAGA | 0.229
TCCCGGACAGTGAGAGAGA | 0.246
TCCCGTAAAGTTCAAGAGA | 0.415
TCCCTATGAGTGGCCGAGA | 0.402
TCCCCCTAAGTGATAGAGA | 0.442
TCCCGATCAGTGACAGAGA | 0.742
TCCCGTCGAGTGAACGAGA | 0.242
TCCCGGAGAGTATCAGAGA | 0.893

Sequence | TetR repression strength
TCCCGGGAAGTCCGCGAGA | 0.144
TCCCGGGTAGTTCGGGAGA | 0.723
TCCCCTGTAGTCGTAGAGA | 0.344
TCCCGAGCAGTGACAGAGA | 0.736
TCCCTTATAGTGCCTGAGA | 0.162
TCCCGCGTAGTTAATGAGA | 0.421
TCCCACCCAGTAGTGGAGA | 0.211
TCCCTCATAGTATTGGAGA | 0.22
TCCCGATCAGTGAACGAGA | 0.628
TCCCATAGAGTGCGTGAGA | 0.18
TCCCAGGGAGTTGACGAGA | 0.0614
TCCCTGTTAGTGTGTGAGA | 0.138
TCCCTGTCAGTGATCGAGA | 0.734
TCCCGCTTAGTGTCAGAGA | 0.634
TCCCCAATAGTAGATGAGA | 0.672
TCCCCGATAGTCGTGGAGA | 0.177
TCCCTATCAGTCGTAGAGA | 0.557
TCCCGGGGAGTGACTGAGA | 0.143
TCCCTCTAAGTAATAGAGA | 0.472
TCCCTTATAGTACAGGAGA | 0.103
TCCCGCGAAGTGTTTGAGA | 0.197
TCCCGGATAGTTGATGAGA | 0.285
TCCCTGCCAGTCTGCGAGA | 0.24
TCCCACCCAGTCAATGAGA | 0.783

Sequence | TetR repression strength
TCCCCATGAGTAGTCGAGA | 1.03
TCCCTGGGAGTTATAGAGA | 0.354
TCCCTGTTAGTGGGGGAGA | 0.737
TCCCTGTGAGTTCGAGAGA | 0.719
TCCCACTCAGTGCCAGAGA | 0.287
TCCCTATCAGTCATAGAGA | 0.924
TCCCTAGTAGTAGTGGAGA | 0.159
TCCCACCGAGTGTTGGAGA | 0.286
TCCCAGGCAGTGCAGGAGA | 0.143
TCCCAGCAAGTGAGTGAGA | 0.201
TCCCGTTAAGTCTTGGAGA | 0.302
TCCCAGCGAGTGACGGAGA | 0.207
TCCCGTTCAGTGCTCGAGA | 0.442
TCCCGGCCAGTGGAGGAGA | 0.19
TCCCTTTTAGTGGTGGAGA | 0.212
TCCCGCTTAGTTACGGAGA | 1.2
TCCCCTCGAGTTGGGGAGA | 0.121
TCCCTCGTAGTGGGTGAGA | 0.815
TCCCTGGCAGTGATGGAGA | 0.189
TCCCGGGCAGTCTGAGAGA | 0.179
TCCCCGCCAGTTGGCGAGA | 0.16
TCCCTGCCAGTTCATGAGA | 0.0931
TCCCTGATAGTGCTCGAGA | 0.215
TCCCGTGTAGTTGGAGAGA | 0.191

Sequence | TetR repression strength
TCCCCAGCAGTGCTTGAGA | 0.311
TCCCAATGAGTCAATGAGA | 0.207
TCCCTTACAGTCTACGAGA | 0.405
TCCCGACAAGTGATAGAGA | 0.642
TCCCGGACAGTTGGGGAGA | 0.922
TCCCTATCAGTTGTTGAGA | 0.441
TCCCGTGCAGTGACCGAGA | 0.709
TCCCGCGTAGTGTACGAGA | 0.108
TCCCGATCAGTGAGCGAGA | 0.544
TCCCGCTCAGTGATAGAGA | 0.742
TCCCGGACAGTTTGGGAGA | 0.473
TCCCGAGTAGTGGCTGAGA | 0.311
TCCCTGAAAGTCACGGAGA | 0.337
TCCCCATAAGTCCTTGAGA | 0.415
TCCCTCTCAGTTATCGAGA | 0.603
TCCCGGACAGTGTAGGAGA | 0.295
TCCCGGACAGTGTGAGAGA | 1.2
TCCCGATAAGTGATAGAGA | 0.733
TCCCTGACAGTTGGCGAGA | 0.301
TCCCGTGGAGTGTTCGAGA | 0.914
TCCCTAGCAGTGTTTGAGA | 0.369
TCCCCATCAGTTCATGAGA | 0.401
TCCCTGGCAGTTTGCGAGA | 0.65
TCCCGGTAAGTGATAGAGA | 0.609

Sequence | TetR repression strength
TCCCAAACAGTGACAGAGA | 0.622
TCCCAAAAAGTGTGGGAGA | 0.415
TCCCTCCTAGTCTCCGAGA | 0.394
TCCCTAAGAGTGCTGGAGA | 0.768
TCCCCTATAGTGGTAGAGA | 0.84
TCCCTATCAGTTCCTGAGA | 0.76
TCCCTCGGAGTGCTTGAGA | 0.224
TCCCTTGGAGTGATAGAGA | 0.384
TCCCCACCAGTGTCAGAGA | 0.334
TCCCGTCGAGTTTGAGAGA | 0.274
TCCCATATAGTTAGCGAGA | 0.247
TCCCTCGAAGTTACCGAGA | 0.221
TCCCCGAGAGTGCCAGAGA | 0.411
TCCCCAAGAGTAGATGAGA | 0.739
TCCCGGCGAGTGGGGGAGA | 0.193
TCCCTTCTAGTTGGCGAGA | 0.281
TCCCAGTTAGTCTTTGAGA | 0.334
TCCCCGCTAGTTAAGGAGA | 0.755
TCCCGGCAAGTGCTTGAGA | 0.155
TCCCTATGAGTAGTAGAGA | 0.204
TCCCCACAAGTGGATGAGA | 1.22
TCCCGCTGAGTTACGGAGA | 0.652
TCCCTGAGAGTTGGTGAGA | 0.164
TCCCGGACAGTCATCGAGA | 0.216

Sequence | TetR repression strength
TCCCTCGTAGTCTGAGAGA | 1.03
TCCCTAACAGTTACTGAGA | 0.297
TCCCGCTAAGTAAGTGAGA | 0.00864
TCCCGGAAAGTCTCGGAGA | 0.107
TCCCGCTCAGTTATAGAGA | 0.764
TCCCGCAAAGTCAGGGAGA | 0.273
TCCCGCCAAGTGCGCGAGA | 0.258
TCCCGGGAAGTGGGGGAGA | 0.274
TCCCGAGCAGTATCGGAGA | 0.138
TCCCTCCGAGTGCAGGAGA | 0.492
TCCCTTGGAGTTGAGGAGA | 0.465
TCCCAGAGAGTAGCAGAGA | 0.294
TCCCGTGTAGTTCTGGAGA | 0.189
TCCCAGGCAGTAGGCGAGA | 0.205
TCCCTGTCAGTGTGAGAGA | 0.0482
TCCCTCTAAGTTATAGAGA | 0.703
TCCCTTTAAGTCGACGAGA | 0.285
TCCCTACAAGTGCCGGAGA | 0.202
TCCCGCGGAGTGGTGGAGA | 0.155
TCCCCAGGAGTGTCTGAGA | 0.273
TCCCCATTAGTGTACGAGA | 0.425
TCCCAAAAAGTGGTGGAGA | 0.203
TCCCGGGCAGTAATCGAGA | 0.121
TCCCCCTCAGTTGTAGAGA | 0.237

Sequence | TetR repression strength
TCCCTGTTAGTGGGAGAGA | 0.189
TCCCGCGAAGTGAGCGAGA | 0.248
TCCCGATAAGTAGAAGAGA | 0.585
TCCCCACTAGTGAAGGAGA | 0.203
TCCCTATCAGTGCTTGAGA | 0.701
TCCCGGGCAGTGGGCGAGA | 0.253
TCCCAAAGAGTGGGCGAGA | 0.0498
TCCCAGCTAGTGACCGAGA | 0.694
TCCCCGAGAGTGTTGGAGA | 0.156
TCCCGGTCAGTGATCGAGA | 0.684
TCCCGGAGAGTTAATGAGA | 0.225
TCCCATGGAGTTCGAGAGA | 0.0732
TCCCTGTTAGTGCGGGAGA | 0.226
TCCCTGTGAGTGCTCGAGA | 1.14
TCCCAATGAGTTCAGGAGA | 0.243
TCCCATTGAGTTCGGGAGA | 0.851
